Where “and” joins values, the source holds several entries; their conditions need not be identical. Equal values may be shown once. Results filed as inconclusive are left out. A number with no mark means an inactive call. Calls of active or inactive are those of the source. Calls come from the whole dose curve; as a rule, active = well fitted curve in the direction sought with a large enough effect; inconclusive = small, poorly fitted or top-dose-only effect, or another doubt; inactive = no such curve, though single readings can be large; an effect the other way counts as inactive or inconclusive.
Assay: Primary qHTS for inhibitors of nuclear receptor binding SET domain protein 2 (NSD2) in an isogenic RCH-ACV NSD2 p.E1099K mutant (9B) (AID 1645876)
Details: RCH-ACV NSD2 E1099K (9B) viability, CellTiter-Glo, 72 h; series mostly up to 44.9 µM; activity change, negative = viability loss: at the top concentration
For CCN(CC)c1ccc2c(O)c(C=Nc3ccc(CC(=O)O)c(-c4c5c(nc6ccccc46)CCC(C(=O)NN)C5)c3)c(=O)oc2c1 (configuration not stated), the Potency was 2.9 µM (active).
In the case of CC1(C)CC[C@]2(C(=O)O[C@@H]3O[C@H](CO)[C@@H](O)[C@H](O)[C@H]3O)CC[C@]3(C)C(=CCC4[C@@]5(C)C[C@@H](O)[C@H](O)C(C)(C)C5CC[C@]43C)C2[C@@H]1O (some centres not stated), the “activity change, negative = viability loss” value is reported as -3.65% [at 17.3 µM].
With Cc1cc(N(C)C)ccc1-c1nc2ccc(-c3nc4ccc(N5CCN(C)CC5)cc4[nH]3)cc2[nH]1 the Potency was 0.578 µM (active).

Assay: Primary qHTS for inhibitors of nuclear receptor binding SET domain protein 2 (NSD2) in an RCH-ACV wild type WT cells (2C) (AID 1645877)
Details: RCH-ACV (leukaemia line) NSD2 WT (2C) viability, CellTiter-Glo, 72 h; series mostly up to 44.9 µM; activity change, negative = cell killing: at the top concentration
In the case of CC(C)=C/C=C\[C@H](C)[C@H]1CC[C@]2(C)C[C@@H]3C(C)=CC(=O)C3/C(CO)=C\C[C@@H]12 (some centres not stated), the Potency is reported as 11.3 µM (active).
In the case of CN1CCN(C(=O)c2ccc3cc(CCNc4ncnc5ccc(C#N)cc45)ccc3c2)CC1, the Potency is reported as 1.32 µM (active).
Compound CC(CCC1(O)OC2CC3C4CCC5CC(O[C@@H]6O[C@H](CO)[C@@H](O)[C@H](O)[C@H]6O[C@@H]6O[C@@H](C)[C@H](O)[C@@H](O)[C@H]6O)C(O)CC5(C)C4CCC3(C)C2C1C)CO[C@@H]1O[C@H](CO)[C@@H](O)[C@H](O)[C@H]1O (some centres not stated) has an activity change, negative = cell killing of -13.5% [at 9.23 µM].
In the case of C=C1CCC2C(C(C)(C)O)CCC2(C)CC(O)C(=C)CCC1O (configuration not stated), the Potency is reported as 10.1 µM (active).
With CO[C@H]1/C=C\O[C@@]2(C)Oc3c(C)c(O)c4c(O)c(c5c(nc6cc(C)ccn65)c4c3C2=O)NC(=O)/C(C)=C\C=C/[C@H](C)[C@H](O)[C@@H](C)[C@@H](O)[C@@H](C)[C@H](OC(C)=O)[C@@H]1C the Potency was 10.3 µM (active).
With C=C(C(=O)O)[C@@H]1CC[C@@]2(C)CC[C@H](O)[C@@]2(C(C)=O)C1 the Potency was 16.3 µM (active).
With C[C@@H]1O[C@@H](O[C@H]2[C@H](O[C@H]3CC[C@@]4(C)C(CC[C@]5(C)C4C=C[C@]46OC[C@@]7(CCC(C)(C)C[C@H]74)[C@@H](O)C[C@]65C)[C@]3(C)CO)O[C@H](CO)[C@@H](O)[C@@H]2O[C@@H]2O[C@H](CO)[C@@H](O[C@@H]3O[C@@H](C)[C@H](O)[C@@H](O)[C@H]3O)[C@H](O)[C@H]2O)[C@H](O)[C@H](O)[C@H]1O (some centres not stated) the Potency was 3.88 µM (active).
For CC12CCC(OC3OC(CO)C(O)C(OC4OC(CO)C(O)C(O)C4O)C3O)CC1=CCC1C2CCC2(C)/C(=C3/COC(=O)C3)CCC12O (configuration not stated), the “activity change, negative = cell killing” value was -8.57% [at 17.3 µM].
With CC(=O)O[C@]1(C(C)=O)CC[C@H]2[C@@H]3C[C@H](C)C4=CC(=O)C=C[C@]4(C)[C@@]3(F)[C@@H](O)C[C@@]21C the Potency was 0.0129 µM (active).
For CC1=CCC2C(C)(C)CCC[C@]2(C)[C@@]12CC[C@](C)(CC(=O)O)O2 (some centres not stated), the “activity change, negative = cell killing” value was -43%.
For C=C1C(=O)O[C@@H]2/C=C(\C)C(=O)/C=C/[C@](C)(O)C[C@@H](OC(=O)C(C)C)[C@@H]12, the Potency was 0.284 µM (active).
For N[C@H]1Cc2ccccc2N(O)C1=O, the Potency was 12.9 µM (active).
In the case of C[C@@H]1O[C@@H](O[C@H]2[C@H](O)[C@@H](O)[C@H](O[C@H]3[C@H](O[C@H]4CC[C@@]5(C)C(=CC[C@@H]6C5CC[C@]5(C)[C@@H]7[C@H](C[C@@H]65)O[C@]5(CC[C@@](C)(CO[C@@H]6O[C@H](CO)[C@@H](O)[C@H](O)[C@H]6O)O5)[C@H]7C)C4)O[C@H](CO)[C@@H](O)[C@@H]3O)O[C@@H]2CO)[C@H](O)[C@H](O)[C@H]1O (some centres not stated), the Potency is reported as 2.18 µM (active).
For CC1(C)[C@@H](O)CC[C@]2(C)[C@H]3CC=C4[C@@H]5C[C@](C)(C(=O)O)CC[C@]5(C)CC[C@@]4(C)[C@]3(C)CC[C@@H]12, the “outcome” value was “inactive”.
With COc1ccc(CCC(=O)c2c(O)cc(O)cc2O[C@@H]2O[C@H](CO)[C@@H](O)[C@H](O)[C@H]2O)cc1 the Potency was 8.93 µM (active).
With Cc1ccc([N+](=O)[O-])cc1S(=O)(=O)N(C)/N=C/c1cnc2ccc(Br)cn12 the Potency was 20.6 nM (active) and 74.2 nM (active).
In the case of O=C(O)CCCCCC[C@H]1C(=O)NC(=O)N1CC[C@@H](O)C1CCCCC1, the “activity change, negative = cell killing” value is reported as -30.3%.
In the case of COc1cc(/C=C/C(=O)OC[C@H]2O[C@@](CO)(O[C@H]3O[C@H](CO)[C@@H](O)[C@H](O)[C@H]3O)[C@@H](OC(=O)/C=C/c3ccc(O)c(OC)c3)[C@@H]2O)ccc1O, the “activity change, negative = cell killing” value is reported as -21.7% [at 17.3 µM].
For C=C1C(=O)O[C@@H]2C[C@H](C)[C@@]3(O)C=C(C(C)=O)[C@]4(CC3C[C@H]12)C(=O)O[C@H]1C[C@@H](C)C(CCC(C)=O)=CC[C@H]14 (some centres not stated), the Potency was 8.93 µM (active).
% is set by controls: 0 for no effect and ±100 for the full control effect; potency is the fitted concentration of half-maximal effect.
Note: nearly all actives have a fitted effect of over 70% in size.
